Screens as filed in PubChem BioAssay.
Hits are enriched below; roughly 14% of the tested compounds scored in any of these assays.
Marburg entry inh: qHTS for inhibitors of binding or entry into cells for Marburg Virus; actives 1.8% (n = 300,000); Potency, µM (top dose mostly 37.8 µM), for inactives: top-dose activity change, negative = inhibition, hits mostly inhibitors; Marburg virus pseudotyped entry inhibition, cell reporter; calls by dose curve; tested in HEK293 cells; also: potency is read from the fitted curve at half-maximal effect
HCMV antiviral: qHTS Assay for inhibitors of the human cytomegalovirus (HCMV) | HFF cells, HCMV-luciferase reporter, 72 h; stronger effect = lower value | activity change, negative = inhibition, % at 57.5 µM | actives 4.5% (n = 410,000); in the data active = activity change below about -60%; inconclusive = no clear call, values can overlap the other calls; inactive = above about -39%
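After 16 h attachment at 37C, HFF cells received test compound and HCMV-luciferase (1 PFU/cell); reporter luminescence read 72 h later, data normalized against buffer-only and known inhibitor Salinomycin.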
Pf growth 48h: Primary qHTS for delayed death inhibitors of the malarial parasite plastid, 48 hour incubation. actives 5.9% (n = 310,000). Potency, µM (series often up to 28.7 µM), for inactives: at the top dose activity change, negative = inhibition, usual class: inhibitors. P. falciparum luciferase growth in erythrocytes, 48 h; also: potency is read from the fitted curve at half-maximal effect
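Firefly luciferase activity from engineered P. falciparum reports growth; inhibitors lower the luminescent signal. Cultures contained 2% hematocrit erythrocytes at 0.1% final parasitemia.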
HCV inhibitor: qHTS Assay for Inhibitors of Hepatitis C Virus (HCV). Huh7.5.1 HCVcc-Cre infection, luciferase reporter, 44 h. actives 3.4% (n = 340,000). Potency, µM (doses to about 41.8 µM), inactives show at the top dose activity change, negative = inhibition, most hits filed as inhibitors; also: potency is read from the fitted curve at half-maximal effect
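Cells seeded at 1,000/well and cultured 4 h, then compounds added followed by HCVcc-Cre virus (~0.5 moi). After 44 h further culture, luciferase substrate was added, plates held 15 min at room temperature, and luminescence read for 15 sec.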
LASV entry inh: qHTS for Inhibitors of binding or entry into cells for Lassa Virus; Lassa virus pseudotype entry inhibition, cell reporter; actives 1.2% (n = 300,000); AID 540256, 2011; Potency, µM (series often up to 37.9 µM), inactives show at the top dose activity change, negative = inhibition, actives largely listed as inhibitors; calls by dose curve; tested in HEK293 cells; also: potency is read from the fitted curve at half-maximal effect; nearly all actives have a fitted effect of over 50% in size
Pf growth 96h: Primary qHTS for delayed death inhibitors of the malarial parasite plastid, 96 hour incubation; P. falciparum luciferase reporter growth, 96 h; Potency, µM (highest dose often 28.7 µM), without a hit: top-dose activity change, negative = inhibition, actives largely listed as inhibitors; actives 6.9% (n = 320,000); also: potency is read from the fitted curve at half-maximal effect
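Parasite growth measured via integrated firefly luciferase reporter in P. falciparum. Infected erythrocytes at 2% hematocrit, 0.05% parasitemia final were treated 96 hours at 37 C under 5% CO2, and luminescence was read.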
* = called active by the depositor; [ ] = dose if it differs, or a comment. Unless noted, calls follow the shape of the dose curve; as a rule, active = well fitted inhibition curve with a large enough effect; inconclusive = small, poorly fitted or top-dose-only effect, or another doubt; inactive = no such curve, though single readings can be large or run the other way. % is scaled to controls: 0 for no effect and ±100 for the full control effect.

`CC(=O)NC(=S)Nc1ccc(NC(=O)c2cccnc2Cl)cc1` gave Marburg entry inh inconclusive, HCMV antiviral 32.4, Pf growth 48h inconclusive, HCV inhibitor -15.1%, LASV entry inh 11.0% and Pf growth 96h -3.6%.
Screening Cn1c(N)c(C(=O)COC(=O)/C=C/c2cccc(Br)c2)c(=O)n(C)c1=O returned HCMV antiviral -4.9, Pf growth 48h 13.1µM*, HCV inhibitor 3.1% and Pf growth 96h -112.2%.
Cc1cc(C)c(C#N)c(Nc2ccccc2)n1 was read as Marburg entry inh -12.3%, HCMV antiviral 18.1, Pf growth 48h 9.2%, HCV inhibitor -11.1%, LASV entry inh 1.7% and Pf growth 96h inconclusive.
Cc1ccc(-n2ncc3c(=O)n(Cc4ccccc4C)cnc32)cc1C was read as Marburg entry inh 16.5%[46.1 µM], HCMV antiviral 9.8 and LASV entry inh inconclusive.
Screening CCCc1nc(C)c2c(=O)[nH]c(-c3cc(S(=O)(=O)N4CCN(CC)CC4)ccc3OCC)nn12 returned HCMV antiviral 5.9, Pf growth 48h inconclusive, HCV inhibitor 11.4% and Pf growth 96h 7.57µM*.
`COc1ccc(-c2nnc(SCC(=O)Oc3cc(C)ccc3C)o2)cc1` gave Marburg entry inh -21.4%[46.1 µM], HCMV antiviral -3.8 and LASV entry inh 12.4%[46.1 µM].
`O=C(CCN1C(=O)c2ccccc2C1=O)Nn1cnnc1` gave Marburg entry inh 14.1%, HCMV antiviral -16.7, Pf growth 48h -1.2%, HCV inhibitor 7.7%, LASV entry inh 2.2% and Pf growth 96h 2.94µM*.
For O=C(CP(=O)(c1ccccc1)c1ccccc1)N/N=C/c1cc(Br)cc(Br)c1O the results were Marburg entry inh inconclusive, HCMV antiviral inconclusive, Pf growth 48h -21.0%, HCV inhibitor inconclusive, LASV entry inh 2.82µM* and Pf growth 96h 8.4%.
Screening O=C(Nc1ccc(N2CCCC2)cc1)c1ccc(Br)cc1 returned HCMV antiviral 103.7, Pf growth 48h 13.1µM*, HCV inhibitor -18.5% and Pf growth 96h 0.0%.
For CCOc1ccc(NC(=O)c2ccc3c(c2)OCCO3)cc1S(=O)(=O)N(CC)CC the results were HCMV antiviral -19.6, Pf growth 48h 13.1µM*, HCV inhibitor 2.82µM* and Pf growth 96h 13.1µM*.
N#Cc1ccccc1NC(=O)CSc1nnc(N)s1 was read as HCMV antiviral 65.8 and LASV entry inh -3.9%[46.1 µM].
For COc1ccc(CCNC(=O)c2ccc3c(c2)S(=O)(=O)N=C2CCCCCN23)cc1OC the results were HCMV antiviral 38.7.
CC(=O)c1ccc(OCC(O)COc2ccc(C(C)=O)cc2)cc1 was read as Marburg entry inh 0.5%, HCMV antiviral -31.0, Pf growth 48h 14.2%, HCV inhibitor inconclusive, LASV entry inh 6.9% and Pf growth 96h 40.2%.
Screening CCOc1ccc(C(=O)NCC(=O)Nc2ccc3c(c2)OCO3)cc1OCC returned Marburg entry inh inconclusive, HCMV antiviral 53.8, Pf growth 48h inconclusive, HCV inhibitor 8.0%, LASV entry inh inconclusive and Pf growth 96h 39.5%.
`COc1ccccc1CNC(=O)COC(=O)C1=COCCO1` gave Marburg entry inh 21.4%, HCMV antiviral -21.8, Pf growth 48h 4.0%, HCV inhibitor 19.0%, LASV entry inh -3.8% and Pf growth 96h 5.22µM*.
Screening COc1ccccc1NS(=O)(=O)c1cc([N+](=O)[O-])ccc1N/N=C/c1sc(N2CCOCC2)nc1-c1ccccc1 returned Marburg entry inh 21.7%, HCMV antiviral -12.1, Pf growth 48h 3.29µM*, HCV inhibitor 11.1%, LASV entry inh -2.1% and Pf growth 96h inconclusive.
Screening CC(C)Cc1nc(SCC(=O)NCC2CCCO2)c2c(=O)n(C)c(=O)n(C)c2n1 (centres undefined) returned HCMV antiviral -77.7*, Pf growth 48h 1.2%, HCV inhibitor -11.9% and Pf growth 96h 19.6%.
CC(C)NC(=O)c1cnc(N2CCN(Cc3cccc(F)c3)C2=O)s1 was read as HCMV antiviral -18.8.
`CSc1nnc2c3cc(F)ccc3n(Cc3ccccc3)c2n1` gave Marburg entry inh 4.3%, HCMV antiviral inconclusive, Pf growth 48h inconclusive, HCV inhibitor inconclusive, LASV entry inh 0.1% and Pf growth 96h 20.4%.
For COc1ccc(C2CC(c3ccccc3)=NN2C(=O)COC(=O)/C=C/c2ccc(O)c(OC)c2)cc1 (centres undefined) the results were HCMV antiviral 3.1, Pf growth 48h 14.7µM*, HCV inhibitor inconclusive and Pf growth 96h inconclusive.
CCn1c2c(c3cc(Cl)ccc31)CCCC2=O was read as HCMV antiviral 43.1, HCV inhibitor inconclusive and Pf growth 96h inconclusive.
`COc1ccc(C2CC(c3ccccc3OC(C)=O)=NN2C(=O)/C=C/c2ccccc2)cc1` (centres undefined) gave Marburg entry inh -0.7%, HCMV antiviral 3.7, Pf growth 48h inconclusive, HCV inhibitor -0.1%, LASV entry inh inconclusive and Pf growth 96h inconclusive.
`CCn1nnc2cc(C(=O)NCCc3ccccc3F)ccc21` gave Marburg entry inh 6.31µM*, HCMV antiviral 65.8, Pf growth 48h 201.2%, HCV inhibitor 19.1%, LASV entry inh 1.12µM* and Pf growth 96h -9.8%.
O=C(O)c1ccc(N=Nc2c(O)[nH]c3cc(Cl)ccc23)cc1 was read as Marburg entry inh -0.3%, HCMV antiviral 193.5, Pf growth 48h inconclusive, HCV inhibitor 30.2% and Pf growth 96h 4.65µM*.
For CCOC(=O)Cc1ccc(NC(=O)Nc2nnc(N3CCCCC3C)s2)cc1 (centres undefined) the results were Marburg entry inh inconclusive, HCMV antiviral -9.1 and LASV entry inh -19.5%[46.1 µM].
Screening COc1cccc(-c2nc(CS(=O)CC(=O)NC(C)CCc3ccccc3)c(C)o2)c1 (centres undefined) returned HCMV antiviral -12.0, Pf growth 48h 22.3%, HCV inhibitor inconclusive and Pf growth 96h inconclusive.
